In ChEMBL document CHEMBL1201862, “PubChem BioAssay data set” (2004):
The whole screen tested about 400,000 compounds, of which about 2,100 (0.53%) were called active. Not shown: some 14% with an inconclusive outcome. The rule behind the calls is not given here. This excerpt belongs to a sample that is enriched for actives.

target: Ataxin-2 (Homo sapiens) (UniProt Q99700); assay: qHTS for Inhibitors of ATXN expression.; format: functional
Sequence (Q99700 whole entry): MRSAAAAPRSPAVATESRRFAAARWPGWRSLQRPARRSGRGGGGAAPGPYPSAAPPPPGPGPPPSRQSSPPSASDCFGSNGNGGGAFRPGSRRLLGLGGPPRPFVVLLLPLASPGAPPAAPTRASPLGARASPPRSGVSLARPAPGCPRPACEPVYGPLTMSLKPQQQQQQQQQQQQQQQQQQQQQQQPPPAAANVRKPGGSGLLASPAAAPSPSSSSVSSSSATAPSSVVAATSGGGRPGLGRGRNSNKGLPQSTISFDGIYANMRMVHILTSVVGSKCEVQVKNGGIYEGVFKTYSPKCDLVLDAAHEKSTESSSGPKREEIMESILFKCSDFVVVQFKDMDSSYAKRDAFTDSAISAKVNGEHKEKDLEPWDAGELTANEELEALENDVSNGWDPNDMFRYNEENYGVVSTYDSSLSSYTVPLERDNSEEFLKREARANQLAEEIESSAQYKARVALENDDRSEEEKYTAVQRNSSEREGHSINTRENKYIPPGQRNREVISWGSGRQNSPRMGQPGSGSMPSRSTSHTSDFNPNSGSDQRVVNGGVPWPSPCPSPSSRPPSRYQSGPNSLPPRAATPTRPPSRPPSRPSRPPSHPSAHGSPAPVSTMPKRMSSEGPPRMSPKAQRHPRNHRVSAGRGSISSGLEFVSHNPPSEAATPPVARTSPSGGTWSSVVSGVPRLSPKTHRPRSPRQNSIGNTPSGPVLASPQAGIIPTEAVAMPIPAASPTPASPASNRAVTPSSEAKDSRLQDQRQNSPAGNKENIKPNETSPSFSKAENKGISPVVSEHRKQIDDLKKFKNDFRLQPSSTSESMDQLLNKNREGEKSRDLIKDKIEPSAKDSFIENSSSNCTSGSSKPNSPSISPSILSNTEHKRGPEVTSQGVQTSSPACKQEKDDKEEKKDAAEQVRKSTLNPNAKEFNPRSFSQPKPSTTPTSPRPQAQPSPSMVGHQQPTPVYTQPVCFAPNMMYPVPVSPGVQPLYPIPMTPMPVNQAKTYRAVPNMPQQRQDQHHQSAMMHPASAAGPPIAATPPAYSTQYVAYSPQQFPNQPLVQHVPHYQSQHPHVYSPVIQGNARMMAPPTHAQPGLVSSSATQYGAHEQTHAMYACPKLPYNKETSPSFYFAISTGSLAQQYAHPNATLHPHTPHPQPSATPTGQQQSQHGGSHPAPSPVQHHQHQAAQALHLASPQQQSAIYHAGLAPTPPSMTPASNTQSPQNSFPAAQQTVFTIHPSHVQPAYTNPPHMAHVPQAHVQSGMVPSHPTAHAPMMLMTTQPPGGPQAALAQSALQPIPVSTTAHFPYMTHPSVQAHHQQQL

SMILES | Potency
N#CCCN(C(=O)CCl)c1cccc(Cl)c1 | 8.91 µM (active)
CN1CCN(C(=O)/C=C/c2ccc([N+](=O)[O-])o2)CC1 | 8.91 µM (active)
CCOCCCN=C(S)N1CCCN(c2nc3cc(C)cc(C)c3cc2C#N)CC1 | inactive
COc1ccc2c(CNCCc3cccs3)c(C(=O)O)n(Cc3cccc(F)c3)c2c1 | 35.5 µM (active)
O=S(=O)(CCc1ccncc1)Cc1ccc2c3c(cccc13)CC2 | inactive
Cc1ccc(OCC(=O)Nc2ccc(CN3CCOCC3)cc2)cc1C | inactive
CCc1cc(=O)oc2cc(OC(=O)CN3C(=O)NC4(CCCC4)C3=O)ccc12 | inactive
OCCCc1nc2n(n1)C(c1cccc(Cl)c1)C=C(c1ccccc1)N2 (stereo not given) | inactive
COc1ccc(/C=C2\CCC/C(=C\C=N\N(C)C)C2=O)cc1 | 11.2 µM (active)
O=C(CSc1cc(Cl)ccc1Cl)NC1CCCc2ccccc21 (stereo not given) | inactive
COc1ccc(C2Nc3cc(OC)ccc3-n3cccc32)cc1 (stereo not given) | inactive
Oc1c(Br)cc(/C=N/Nc2ccc(Cl)nn2)cc1Br | inactive
N#C/C(=C\c1c(N2CCOCC2)nc2ccccn2c1=O)C(=O)NC1CCS(=O)(=O)C1 (stereo not given) | inactive
Fc1cccc(CNCc2ccc3c(c2)OCO3)c1 | inactive
Cc1cccc(C2=NN(c3ccccc3)[C@H](CO)[C@H]2c2ccc(F)cc2)c1 | inactive
Cc1cc(NC(=O)CCC(=O)N(CC(=O)NC2CCCC2)Cc2ccccc2Cl)no1 | inactive
CC1CCN(C(=O)c2cc(Cl)ccc2NC(=O)c2ccco2)CC1 | inactive
COCCCNC(=S)N/N=C/c1ccc(O)cc1O | inactive
C=CCS(=O)(=O)c1nc2ccccc2s1 | 35.5 µM (active)
CCC(C)c1ccc(S(=O)(=O)N2CCN(C(C)CC(=O)O)CC2)cc1 (stereo not given) | inactive
CC(=O)Oc1ccc2ccc(=O)oc2c1 | inactive
O=C(CN1C(=O)CCC1=O)Nc1nc(-c2ccc3ccccc3c2)cs1 | inactive
O=C(COC(=O)c1cc(S(=O)(=O)N2CCCC2)ccc1O)NCCc1ccccc1 | inactive
O=C(Nc1ccc2nc(-c3ccco3)c(-c3ccco3)nc2c1)N1CCCCCC1 | inactive
COc1ccc(CNC(=O)CN2C(=O)NC(C)(c3ccc(C(C)(C)C)cc3)C2=O)cc1 (stereo not given) | inactive

SMILES | Potency
CCC(=O)NCCCc1nc2ccccc2n1Cc1ccccc1F | inactive
CCOC(=O)c1c(NC(=O)c2ccc(S(=O)(=O)N3CCCC(C)C3)cc2)sc2c1CC(C)(C)NC2(C)C (stereo not given) | inactive
CC[n+]1c(C=C2C=CN(C)C=C2)ccc2cc(C)ccc21 | 10 µM (active)
NC[C@@H]1O[C@H](C23CC4CC(CC(C4)C2)C3)Cc2c1ccc(O)c2O | 31.6 µM (active)
CCOc1ccc(-c2oc3ccc(C)cc3c(=O)c2O)cc1 | inactive
CC(Oc1ccccc1Cl)C(=O)N(Cc1cccs1)C1CCS(=O)(=O)C1 (stereo not given) | inactive
COc1ccc(CN(C(=O)COc2ccc(C)c(C)c2)C2CCS(=O)(=O)C2)cc1OC (stereo not given) | inactive
CCCc1nc2ccc(C)cn2c1Cc1ccccc1OC | 39.8 µM (active)
COc1cc2c(cc1OC)C(c1ccccc1)N(C(=O)CCl)CC2 (stereo not given) | 25.1 µM (active)
NC(c1csc(Nc2ccc(C(=O)c3ccccc3)cc2)n1)C1CCCCC1 (stereo not given) | 31.6 µM (active)
Cc1cc(C)c(C#N)c(OCc2ccc(Cl)nc2)n1 | inactive
C(=C/c1[nH]ccc2c3ccccc3nc1-2)/c1ccc2c(c1)OCO2 | inactive
O=c1nc2n(CCO)c3ccccc3cc-2c(=O)[nH]1 | inactive
O=C(CCl)c1ccc(Cc2ncc(C(F)(F)F)cc2Cl)s1 | 39.8 µM (active)
CN(CC(=O)Nc1ccccc1Cl)C1CCS(=O)(=O)C1 (stereo not given) | inactive
Cc1cc(O)nc(SCC(=O)Nc2ccnc3ccccc23)n1 | inactive
O=C1CCCC(O)=C1Sc1cc(Cl)c(Cl)cc1Cl | inactive
CCCS(=O)(=O)c1ccc(COC(=O)c2cccc(NC(=O)C(C)C)c2)cc1 | inactive
Cc1ccc(-c2nc3ccc(C)cn3c2Cc2cccc(F)c2)cc1 | 35.5 µM (active)
CCc1ccccc1NC(=O)c1sc2nc(C)cc(C)c2c1N | inactive
Oc1ccccc1C1SC(c2ccccc2O)SC(c2ccccc2O)S1 (stereo not given) | 20 µM (active)
O=C(COc1ccccc1F)Nc1ccc(Cl)c(-c2nc3ccccc3[nH]2)c1 | 39.8 µM (active)
COc1ccc(OC(C)C(=O)N(C)Cc2nc(-c3ccccc3)no2)cc1 (stereo not given) | inactive
CC(=O)Oc1ccc2cc(-c3ccccc3)c(=O)oc2c1 | inactive
CC(C)N1CC(C(=O)Nc2cccc([N+](=O)[O-])c2)CC1=O (stereo not given) | inactive

SMILES | Potency
CCc1ccc2c(CN3CCc4cc(OC)c(OC)cc4C3)cc(=O)oc2c1 | inactive
Cc1ccc(C(=O)OCC(=O)NCCc2ccccc2)cc1C | inactive
C/C(=N\NC(=O)CSCc1ccc([N+](=O)[O-])cc1)c1ccccc1 | inactive
COc1cccc(N/C=C/C(=O)c2ccc(Cl)cc2)c1 | inactive
Cc1ccc(Nc2nc(-c3ccncc3)cs2)cc1 | inactive
Oc1c(Cl)cc(Cl)cc1/C=N\c1cc(C(F)(F)F)ccc1N1CCc2ccccc2C1 | inactive
CCN=C(S)N(CCc1c(C)[nH]c2ccc(C)cc12)Cc1cccnc1 | inactive
O=C(/C=C/c1ccc(N2CCC(c3ccccc3)=N2)cc1)c1ccccc1 | inactive
Cc1ccc(NC(=O)Cn2c(O)c(N=NC(=O)c3cc4ccccc4cc3O)c3ccccc32)cc1 | 8.91 µM (active)
COC(=O)c1scc(C)c1S(=O)(=O)Nc1ccc(C)cc1 | inactive
CC(C)(C)C(=O)/C=c1\s/c(=C\c2ccc(-c3ccc([N+](=O)[O-])cc3)o2)c(=O)n1CC(=O)NC(N)=O | inactive
CCOc1cc(/C=C2/C(=N)N3N=C(CC(=O)N4CCCC4)SC3=NC2=O)ccc1O | inactive
CN=C(S)Nc1ccc(OCc2ccccc2)cc1 | inactive
c1ccc(N=NC2=NN(c3ccccc3)CS2)cc1 | 7.08 µM (active)
COc1ccc(C(=O)N[C@H](C(=O)NCCc2ccc3c(c2)OCCO3)C(C)C)cc1 | inactive
CCCCCCc1cc2cc(S(=O)(=O)c3ccc(F)cc3)c(=O)oc2cc1O | inactive
CCOc1cc(C(N)=O)cc(Br)c1OCc1ccccc1 | inactive
CN(CC(=O)Nc1ccc(Cl)cc1)CC(=O)N1CCc2ccccc21 | inactive
O=C(Cc1ccc(Br)cc1)N(Cc1ccccc1)c1ccccn1 | inactive
COc1cc(/C=C/c2nc3ccccc3s2)cc(OC)c1O | inactive
CC1Nc2nc(N(C)C)nc(O)c2NC1C (stereo not given) | inactive
CCC(=O)NC(c1ccc(OC)c(OC)c1)c1cc(Cl)c2cccnc2c1O (stereo not given) | inactive
COC(=O)c1c(NC(=O)c2ccc(N(C)S(=O)(=O)c3ccc(C)cc3)cc2)sc2c1CCCC2 | inactive
CC(=O)Nc1ccc(S(=O)(=O)N2CCN(C(=O)C3COc4ccccc4O3)CC2)cc1 (stereo not given) | inactive
CCOC(=O)[C@]12Cc3c(cc(OC)c(OC)c3OC)[C@H]1N(CCC(=O)OC)C(=O)c1cc(OC)ccc12 | 22.4 µM (active)

SMILES | Potency
CC(=O)OC[C@H]1O[C@@H](Oc2cc3ccc(=O)oc3cc2OC(C)=O)[C@H](OC(C)=O)[C@@H](OC(C)=O)[C@@H]1OC(C)=O | inactive
CC(=O)NN1C(=O)c2ccc3c4c(ccc(c24)C1=O)C(=O)N(NC(C)=O)C3=O | 25.1 µM (active)
COc1ccccc1NC(=O)Nc1nc(C(N)Cc2ccc(C(F)(F)F)cc2)cs1 (stereo not given) | 39.8 µM (active)
Cc1ccc2c(CN(C)Cc3ccccc3)cc(=O)oc2c1C | inactive
COc1ccc(NC(=S)N(CCCN2CCCC2)Cc2cccn2Cc2ccc(Cl)cc2)cc1Cl | 39.8 µM (active)
CC1Cc2ccccc2N1C(=O)COC(=O)c1ccc(N(C)C)cc1 (stereo not given) | inactive
CCOC(=O)C1=C(C)OC(N)=C(C#N)C1c1cccs1 (stereo not given) | inactive
CCOC(=O)CN1C(=O)CC(c2ccc([N+](=O)[O-])cc2)C1=O (stereo not given) | inactive
O=S(=O)(/C=C/c1ccccc1)NCc1ccccc1Cl | inactive
Cc1ccc(S(=O)(=O)c2cc3ccccc3oc2=O)cc1 | inactive
O=C(C[C@H]1C[C@H](C(=O)N2CCCCC2)[C@@]2(CCc3ccccc3)c3[nH]c4ccc(Cl)cc4c3CCN2C1=O)NCCCn1ccnc1 | 28.2 µM (active)
O=C(CCC(=O)c1cccs1)NC1CCCCCC1 | inactive
FC(F)(F)c1nnc(-c2ccccc2)nc1Sc1ccc(Cl)cc1 | 35.5 µM (active)
Cc1nnc(NC(=O)CSc2cn(CCNC(=O)c3ccccc3)c3ccccc23)s1 | inactive
COc1cccc(C(C(=O)NC(C)(C)C)N(C(=O)CCC(=O)Nc2cc(C)on2)c2ccc3c(c2)OCCO3)c1OC (stereo not given) | inactive
CC(=O)c1ccc(OCc2cc(C(=O)N3CCC(c4ccncc4)CC3)no2)cc1 | inactive
CCOc1cc(C(=O)NC2=NCCS2)cc(OCC)c1OCC | inactive
COc1ccc(C=Cc2ccc3ccccc3n2)c(OC)c1 | inactive
O=C1NC(=O)/C(=C\c2ccc(OCc3cccc([N+](=O)[O-])c3)cc2)N1 | inactive
NC(=O)c1ccc(NC(=O)c2cc(S(=O)(=O)N3CCCCC3)ccc2N2CCOCC2)cc1 | inactive
C/C(=N\NC(=O)COc1ccccc1-c1ccccc1)c1ccccn1 | 6.7 µM (active)
Cc1ccc(S(=O)(=O)N(CC(O)Cn2c3ccccc3c3ccccc32)c2cccc(C(=O)NCCO)c2)cc1 (stereo not given) | 35.5 µM (active)
CCOC(=O)N(C)c1c(CC)nc2c(OCc3ccc(Cl)cc3)cccn12 | 20 µM (active)
Cc1cccc(NC(=O)CSc2nc3ccc(NC(=O)c4ccco4)cc3s2)c1 | 39.8 µM (active)
O=c1cc(-c2ccccc2)c2c(O)cc(O)cc2o1 | inactive
